# This is one part of the list. How many sequences the whole screen found active is unknown.
# Target: furin, P09958
# Assay: furin cleavage Z-score vs untreated control; higher = more cleavage, active = 3.5 or more, inactive = 1 or less, 8 variable residues between constant flanks
# Procedure, shortened: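 In 50 mM HEPES pH 7.5 with CaCl2 and NaCl, purified furin was incubated with bead-anchored 8-mer peptide–cDNA fusions at 1:10 enzyme:substrate in 0.01 ml. Incubation times were 7.5, 15 and 30 min. DNA set free by cleavage was adapter-tagged by PCR and sequenced, with read counts taken as abundance. Log counts relative to furin-free reactions, after lowess adjustment and median absolute deviation scaling, form the cleavage Z-score.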
# Chain of furin, P09958 (P09958 whole entry): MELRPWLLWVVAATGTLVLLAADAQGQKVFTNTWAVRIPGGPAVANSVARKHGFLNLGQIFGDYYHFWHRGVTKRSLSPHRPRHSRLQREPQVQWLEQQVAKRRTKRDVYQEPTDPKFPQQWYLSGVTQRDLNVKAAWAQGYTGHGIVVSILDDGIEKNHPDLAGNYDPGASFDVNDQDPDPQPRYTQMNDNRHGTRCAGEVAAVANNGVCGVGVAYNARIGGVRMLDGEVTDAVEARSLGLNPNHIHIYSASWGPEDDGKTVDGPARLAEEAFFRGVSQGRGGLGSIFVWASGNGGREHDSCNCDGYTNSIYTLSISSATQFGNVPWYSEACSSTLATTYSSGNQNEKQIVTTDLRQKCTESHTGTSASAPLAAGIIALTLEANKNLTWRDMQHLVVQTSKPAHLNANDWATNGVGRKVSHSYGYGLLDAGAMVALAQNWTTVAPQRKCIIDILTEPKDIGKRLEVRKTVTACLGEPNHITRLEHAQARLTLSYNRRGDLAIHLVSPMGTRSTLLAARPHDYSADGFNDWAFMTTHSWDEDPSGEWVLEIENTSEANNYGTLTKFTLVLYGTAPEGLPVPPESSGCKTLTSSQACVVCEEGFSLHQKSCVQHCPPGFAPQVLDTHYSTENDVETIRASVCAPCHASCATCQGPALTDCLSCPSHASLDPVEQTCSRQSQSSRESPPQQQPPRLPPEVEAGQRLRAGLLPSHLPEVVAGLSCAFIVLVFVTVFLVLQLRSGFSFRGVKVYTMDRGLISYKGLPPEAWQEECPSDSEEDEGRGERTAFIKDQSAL
Sequence,furin cleavage Z-score (7.5 min),furin cleavage Z-score (15 min),furin cleavage Z-score (30 min)
CAYQATVCARAGNASASA [HC955],1.06,0.432 (inactive),-1.24 (inactive)
CAYFVRVQGLAGNASASA [HC616],0.749 (inactive),0.0281 (inactive),0.654 (inactive)
CALSTGLIHLAGNASASA [HC503],1.35,0.833 (inactive),1.12
CAAAQGYKVLAGNASASA [HC783],0.259 (inactive),0.477 (inactive),-0.5 (inactive)
CADPDLSDGSAGNASASA [HC1359],-1.03 (inactive),-0.792 (inactive),-0.78 (inactive)
CAVVCCSMSGAGNASASA [HC2096],-0.582 (inactive),-1.33 (inactive),-0.463 (inactive)
CARHRRIHSGAGNASASA [FS-2945],-0.899 (inactive),-0.653 (inactive),-0.511 (inactive)
CARILRSAWGAGNASASA [FS-2684],-1.8 (inactive),0.635 (inactive),0.838 (inactive)
CARQRRAAGGAGNASASA [FS-2588],4.04 (active),2.03,3.5 (active)
CARIRRNAKGAGNASASA [FS-1723],9.77 (active),9.21 (active),7.23 (active)
CARPLRDAGGAGNASASA [FS-2357],0.0621 (inactive),-0.105 (inactive),-0.644 (inactive)
CARQRRPHGGAGNASASA [FS-2765],-0.899 (inactive),-0.697 (inactive),-0.913 (inactive)
CARQRRAAKGAGNASASA [FS-3230],5.82 (active),8.24 (active),7.16 (active)
CARHRRAAGGAGNASASA [FS-2144],5.47 (active),4.69 (active),5.6 (active)
CARLRRFQKGAGNASASA [FS-2714],-0.592 (inactive),-0.736 (inactive),-0.569 (inactive)
CARQKKTTGGAGNASASA [FS-3034],-1.15 (inactive),-0.895 (inactive),-0.562 (inactive)
CASWLGNIIMAGNASASA [HC1574],-0.174 (inactive),-0.173 (inactive),0.459 (inactive)
CAEVVTSTAVAGNASASA [HC2223],-1.08 (inactive),1.73,0.704 (inactive)
CAGDDLVVICAGNASASA [HC1529],-1.44 (inactive),-0.0771 (inactive),-0.978 (inactive)
CAEPPVVHGCAGNASASA [HC1314],0.438 (inactive),1.71,-0.723 (inactive)
CARDRRAAGSAGNASASA [FS-1946],6.35 (active),7.75 (active),5.91 (active)
CARHLRSAGSAGNASASA [FS-1896],1.18,-0.11 (inactive),2.17

Sequence,furin cleavage Z-score (7.5 min),furin cleavage Z-score (15 min),furin cleavage Z-score (30 min)
CARHRRATGAAGNASASA [FS-2944],6.7 (active),5.37 (active),4.1 (active)
CATTPCRGSWAGNASASA [HC70],-0.828 (inactive),-1.44 (inactive),-0.599 (inactive)
CAEGERGFFYAGNASASA [EK6],-2.12 (inactive),-0.423 (inactive),-2.28 (inactive)
CASGHRTRRYAGNASASA [FS-192],7 (active),8.02 (active),8.16 (active)
CAEMSRTRRYAGNASASA [FS-1319],5.42 (active),8.78 (active),8.64 (active)
CADGAGKRVYAGNASASA [HC1558],1.53,1.27,0.404 (inactive)
CATSQTLLFNAGNASASA [HC1062],0.00122 (inactive),-0.692 (inactive),-0.503 (inactive)
CAVRKRSPWLAGNASASA [FS-3142],-1.29 (inactive),0.44 (inactive),1.17
CAVLKRDVDIAGNASASA [FS-1815],1.04,-1.55 (inactive),0.353 (inactive)
CAVRKRQVSLAGNASASA [FS-3141],-1.04 (inactive),-0.0874 (inactive),0.617 (inactive)
CAVRKRDLQTAGNASASA [FS-3140],2.53,5.9 (active),5.02 (active)
CARLKRDLATAGNASASA [FS-2043],9.22 (active),11.3 (active),9.07 (active)
CARLKRLFLAAGNASASA [FS-2991],0.382 (inactive),-1.83 (inactive),-1.56 (inactive)
CARLKPTLHGAGNASASA [HC967],-0.75 (inactive),-0.713 (inactive),0.566 (inactive)
CARLKRDRSAAGNASASA [FS-2220],6.33 (active),8.55 (active),8.68 (active)
CARLKRDPGIAGNASASA [FS-2350],3.26,4.16 (active),3.42
CAKTPCSAHLAGNASASA [HC2474],-0.289 (inactive),-0.529 (inactive),-1.11 (inactive)
CAMEWCSQHLAGNASASA [HC1708],0.411 (inactive),0.726 (inactive),0.812 (inactive)
CAEDVVCCSMAGNASASA [HC1368],-0.171 (inactive),0.686 (inactive),0.101 (inactive)
CATTQCSGSWAGNASASA [HC1882],-0.496 (inactive),-1.36 (inactive),-0.763 (inactive)
CAFRVGLHEYAGNASASA [HC1234],-0.864 (inactive),-0.389 (inactive),-0.313 (inactive)

# From the supplement of paper PMC3545927
